These results are taken from PubChem BioAssay.

Experiment [1] in a line: circadian clock period modulators, cell-based, LOPAC library, luminescence reporter (AID 2774).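 Note: values are relative to mean of DMSO wells on each plate.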 The note with it: circadian reporter cells, at 7 µM, actives lie on both sides.
Experiment [2] has as its system Hepatitis C virus NS3 helicase. The experiment can be described thus: HCV NS3 helicase inhibitors, primary screen, biochemical, fluorescence polarization, LOPAC1280 library (AID 687035; in the data active = inhibition above about 37%). The note with it: Purified HCV NS3 helicase, Cy5-dT15 ssDNA binding fluorescence polarization; stronger effect = higher value; concentration not given here. In general terms: Fluorescence polarisation rises when a labelled molecule tumbles more slowly, as on binding a larger partner.

A short description of experiment [3]: Cy5 fluorescence quenching or enhancement artefacts, artefact control for HCV NS3 helicase inhibitor project, biochemical, LOPAC1280 (AID 687037). The settings on record: Cy5-DNA-NS3h complex fluorescence interference counterscreen. (In general: Counterscreens check selectivity or assay interference.)
Experiment [4] can be described thus: sensitizers of A549 cells to miR-34 induction, primary screen, imaging, A549 dox-inducible miR-34, nuclei and caspase counts (AID 1347080;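 active = compounds whose cell count with miR-34 switched on is under 0.7 times the count with it off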). The note with it: A549 miR-34 inducible, Hoechst nuclei count, 48 h.
Experiment [5] is described as follows: phospholipid biosynthesis inhibitors in animal cells, primary screen, cell-based, LOPAC library, screen 4 (AID 1347384). The note with it: phospholipid biosynthesis inhibition screen, at 10 µM.
A short description of experiment [6]: viability rescue of complex I mutant cybrids, primary screen, cell-based, galactose medium, ATP luminescence (AID 1645843;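 active = z-score of at least 1.8 in each of two replicates, scored against plate mean and spread of sample wells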;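 note: positive z means more ATP and so rescue of galactose-driven cybrid death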). The note with it: complex I mutant cybrid cells, 72 h, stronger effect = higher value.
[7] abbreviates: stronger effect = lower value, cell number ratio, induced over uninduced.
The mark [8] stands for this setting: measured here: relative caspase fold change +Dox/-Dox.
Where [9] appears, read: measured here: total cells with miR-34 induction, stronger effect = lower value.
The mark [10] stands for this setting: measured here: total cells without miR-34 induction.

Active and inactive are the calls of the source. Unless noted, the rule behind the calls is not given here.

A word on the inhibition: it is the drop in the measured response relative to a control, in per cent. Take `O=c1[nH]c2cc(Cl)ccc2c(O)c1-c1ccc(Oc2ccccc2)cc1`: the period change in experiment [1] is -0.015 h (inactive). Also, in experiment [2], the inhibition is -2% (inactive). In addition, the fluorescence ratio (interference) in experiment [3] was 1 (inactive). For the same compound, the fold change in experiment [4] (setting [7]) is 1.06 (inactive); in experiment [4] (setting [8]), 0.974. For the same compound, the cell count in experiment [4] (setting [9]) is 10400; in experiment [4] (setting [10]), 9850. Also, the result in experiment [5] was inactive. The z-score in experiment [6] is 0.965 (inactive).
With `CN1CCc2cc(NC(=O)Nc3cccnc3)ccc21`, the period change in experiment [1] was 0.02 h (inactive). In experiment [2], the inhibition is -2% (inactive). For the same compound, the fluorescence ratio (interference) in experiment [3] is 1 (inactive). Moreover, the fold change in experiment [4] (setting [7]) was 1.02 (inactive); in experiment [4] (setting [8]) it was 2.86. Moreover, the cell count in experiment [4] (setting [9]) turned out to be 10800; in experiment [4] (setting [10]), 10700. For the same compound, in experiment [5], the compound was classed as inactive. Further, the z-score in experiment [6] is 1.34 (inactive).
Turning to `Nc1ccc(CCNc2ncnc3c2ncn3C2OC(CO)C(O)C2O)cc1` (stereo not given), the period change in experiment [1] was 0.215 h (inactive). In addition, in experiment [2], the inhibition was -1% (inactive). Further, the fluorescence ratio (interference) in experiment [3] is 1 (inactive). The fold change in experiment [4] (setting [7]) was 1.01 (inactive); in experiment [4] (setting [8]) it was 1.75. Besides, the cell count was 10600 in experiment [4] (setting [9]) and 10500 in experiment [4] (setting [10]). Further, the outcome in experiment [5] was inactive. In addition, in experiment [6], the z-score was 0.795 (inactive).
Turning to `NC(=O)c1ccccc1`, the period change in experiment [1] was -0.185 h (inactive). In experiment [2], the inhibition was 0% (inactive). In addition, in experiment [3], the fluorescence ratio (interference) was 1 (inactive). For the same compound, the fold change in experiment [4] (setting [7]) was 0.988 (inactive); in experiment [4] (setting [8]), 1.76. Moreover, the cell count in experiment [4] (setting [9]) was determined as 9430; in experiment [4] (setting [10]) it was 9540. In addition, in experiment [5], the compound was classed as inactive. Further, in experiment [6], the z-score is 0.385 (inactive).
Regarding `NC(C(=O)N[C@@H]1C(=O)N2C(C(=O)O)=C(Cl)CS[C@H]12)c1ccccc1` (stereo not given in full), in experiment [1], the period change is 0.03 h (inactive). Also, the inhibition in experiment [2] is 0% (inactive). The fluorescence ratio (interference) in experiment [3] was 1 (inactive). The fold change was 1.02 (inactive) in experiment [4] (setting [7]) and 2.15 in experiment [4] (setting [8]). The cell count in experiment [4] (setting [9]) was determined as 10500; in experiment [4] (setting [10]) it was 10300. The outcome in experiment [5] was inactive. Further, in experiment [6], the z-score was 0.38 (inactive).
In the case of `CC(C)COC(=O)OCN1C(=O)CN(CCN2CC(=O)N(COC(=O)OCC(C)C)C(=O)C2)CC1=O`, the period change in experiment [1] is -0.045 h (inactive). Besides, the inhibition in experiment [2] was 1% (inactive). The fluorescence ratio (interference) in experiment [3] is 1 (inactive). The figures for the fold change in experiment [4] (setting [7]) and in experiment [4] (setting [8]) were 0.995 (inactive) and 1.59, respectively. Besides, the cell count in experiment [4] (setting [9]) was 8180; in experiment [4] (setting [10]), 8220. In experiment [5], the call was inactive. Further, the z-score in experiment [6] was 0.435 (inactive).
As for `N[C@@H](Cc1ccc(O)c(I)c1)C(=O)O`, the period change in experiment [1] was 0.02 h (inactive). The inhibition in experiment [2] was -4% (inactive). For the same compound, the fluorescence ratio (interference) in experiment [3] is 0.9 (inactive). For the same compound, the fold change in experiment [4] (setting [7]) is 1.11 (inactive); in experiment [4] (setting [8]), 0.663. Besides, the values for the cell count in experiment [4] (setting [9]) and in experiment [4] (setting [10]) were 11600 and 10400, respectively. Moreover, the compound was called inactive in experiment [5]. For the same compound, in experiment [6], the z-score was 0.59 (inactive).
Take `CC(=O)SCC[N+](C)(C)C`: the period change in experiment [1] is 0.015 h (inactive). Moreover, in experiment [2], the inhibition was 0% (inactive). In addition, in experiment [3], the fluorescence ratio (interference) was 1 (inactive). Moreover, the fold change in experiment [4] (setting [7]) was 1.01 (inactive); in experiment [4] (setting [8]), 2.3. Moreover, the cell count stood at 10500 in experiment [4] (setting [9]) and 10400 in experiment [4] (setting [10]). For the same compound, the result in experiment [5] was inactive. Further, the z-score in experiment [6] is 0.495 (inactive).
As for `C[C@@H]1C(=O)NC2=Nc3cccc(Cl)c3CN21`, in experiment [1], the period change was 0.025 h (inactive). Also, the inhibition in experiment [2] is 0% (inactive). For the same compound, the fluorescence ratio (interference) in experiment [3] is 1 (inactive). For the same compound, the fold change in experiment [4] (setting [7]) was 0.957 (inactive); in experiment [4] (setting [8]), 1.63. In addition, the values for the cell count in experiment [4] (setting [9]) and in experiment [4] (setting [10]) were 9040 and 9450, respectively. The outcome in experiment [5] was inactive. Moreover, the z-score in experiment [6] is 0.635 (inactive).
With `COc1cccc(OC)c1OCCNCC1CSc2ccccc2O1` (stereo not given), in experiment [1], the period change was 0.065 h (inactive). Also, the inhibition in experiment [2] was 0% (inactive). Also, the fluorescence ratio (interference) in experiment [3] was 1 (inactive). The fold change in experiment [4] (setting [7]) was 1.03 (inactive); in experiment [4] (setting [8]) it was 1.19. Also, the cell count in experiment [4] (setting [9]) turned out to be 7530; in experiment [4] (setting [10]), 7340. In experiment [5], the compound was classed as inactive. Further, the z-score in experiment [6] was -1.31 (inactive).
